Results as given in PubChem BioAssay (NCATS).
Inconclusive results are not listed. Activity calls are given as the source filed them. Calls follow the shape of the dose curve; as a rule, active = well fitted curve in the direction sought with a large enough effect; inconclusive = small, poorly fitted or top-dose-only effect, or another doubt; inactive = no such curve, though single readings can be large; an effect the other way counts as inactive or inconclusive.

Tests used:
[1] = molecular target: ATP-dependent 6-phosphofructokinase (Trypanosoma brucei brucei) (UniProt O15648); assay: qHTS Assay to Find Inhibitors of T. brucei phosphofructokinase: hit validation (AID 492961);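 also: luminescence reports ADP formed as PFK phosphorylates fructose-6-phosphate with ATP; % is scaled to controls: 0 for no effect and ±100 for the full control effect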
How it was run: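 Percent activity derived from corrected luminescence, normalized between 0x and 1x enzyme controls, then fitted to concentration-response curves. Conditions: 1.25 nM PFK, 0.1 mM ATP, 0.5 mM F6P, 45 min RT.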

[2] = qHTS profiling for inhibitors of Plasmodium falciparum proliferation (AID 504749); also: potency is read from the fitted curve at half-maximal effect;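 as to activity, negative = inhibition: 0% = DMSO vehicle and full inhibition = artemisinin control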; as to all read-outs here: nearly all actives have a fitted effect of over 60% in size; settings: P. falciparum in erythrocytes, SYBR Green DNA, 72 h; for activity, negative = inhibition: at 28.7 µM (top of the series)
How it was run: (§1)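 P. falciparum-infected erythrocytes (0.3% parasitemia, 2.5% hematocrit final) were exposed to compounds for 72 h at 37 C in 5% CO2, then lysed with SYBR Green buffer overnight at room temperature; parasite DNA fluorescence was normalized to artemisinin and DMSO controls.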

3D7 = assay: as above; settings: P. falciparum in erythrocytes, SYBR Green DNA, 72 h; series mostly up to 28.7 µM
How it was run: as §1

AA1029 = assay: as above; settings: P. falciparum in erythrocytes, SYBR Green DNA, 72 h; series mostly up to 28.7 µM
How it was run: as §1

AS120 = assay: as above; settings: P. falciparum in erythrocytes, SYBR Green DNA, 72 h; series mostly up to 28.7 µM
How it was run: as §1

ATS189 = assay: as above; settings: P. falciparum in erythrocytes, SYBR Green DNA, 72 h; series mostly up to 28.7 µM
How it was run: as §1

CP185 = assay: as above; settings: P. falciparum in erythrocytes, SYBR Green DNA, 72 h; series mostly up to 28.7 µM
How it was run: as §1

CP191 = assay: as above; settings: P. falciparum in erythrocytes, SYBR Green DNA, 72 h; series mostly up to 28.7 µM
How it was run: as §1

CP194 = assay: as above; settings: P. falciparum in erythrocytes, SYBR Green DNA, 72 h; series mostly up to 28.7 µM
How it was run: as §1

CP217 = assay: as above; settings: P. falciparum in erythrocytes, SYBR Green DNA, 72 h; series mostly up to 28.7 µM
How it was run: as §1

CP237 = assay: as above; settings: P. falciparum in erythrocytes, SYBR Green DNA, 72 h; series mostly up to 28.7 µM
How it was run: as §1

CP238 = assay: as above; settings: P. falciparum in erythrocytes, SYBR Green DNA, 72 h; series mostly up to 28.7 µM
How it was run: as §1

CP252 = assay: as above; settings: P. falciparum in erythrocytes, SYBR Green DNA, 72 h; series mostly up to 28.7 µM
How it was run: as §1

CP265 = assay: as above; settings: P. falciparum in erythrocytes, SYBR Green DNA, 72 h; series mostly up to 28.7 µM
How it was run: as §1

CP286 = assay: as above; settings: P. falciparum in erythrocytes, SYBR Green DNA, 72 h; series mostly up to 28.7 µM
How it was run: as §1

DFO2036 = assay: as above; settings: P. falciparum in erythrocytes, SYBR Green DNA, 72 h; series mostly up to 28.7 µM
How it was run: as §1

DIV30 = assay: as above; settings: P. falciparum in erythrocytes, SYBR Green DNA, 72 h; series mostly up to 28.7 µM
How it was run: as §1

Dd2 = assay: as above; settings: P. falciparum in erythrocytes, SYBR Green DNA, 72 h; series mostly up to 28.7 µM
How it was run: as §1

N140 = assay: as above; settings: P. falciparum in erythrocytes, SYBR Green DNA, 72 h; series mostly up to 28.7 µM
How it was run: as §1

P94_40 = assay: as above; settings: P. falciparum in erythrocytes, SYBR Green DNA, 72 h; series mostly up to 28.7 µM
How it was run: as §1

ATP-dependent 6-phosphofructokinase (Trypanosoma brucei brucei), sequence (O15648 whole entry, looked up): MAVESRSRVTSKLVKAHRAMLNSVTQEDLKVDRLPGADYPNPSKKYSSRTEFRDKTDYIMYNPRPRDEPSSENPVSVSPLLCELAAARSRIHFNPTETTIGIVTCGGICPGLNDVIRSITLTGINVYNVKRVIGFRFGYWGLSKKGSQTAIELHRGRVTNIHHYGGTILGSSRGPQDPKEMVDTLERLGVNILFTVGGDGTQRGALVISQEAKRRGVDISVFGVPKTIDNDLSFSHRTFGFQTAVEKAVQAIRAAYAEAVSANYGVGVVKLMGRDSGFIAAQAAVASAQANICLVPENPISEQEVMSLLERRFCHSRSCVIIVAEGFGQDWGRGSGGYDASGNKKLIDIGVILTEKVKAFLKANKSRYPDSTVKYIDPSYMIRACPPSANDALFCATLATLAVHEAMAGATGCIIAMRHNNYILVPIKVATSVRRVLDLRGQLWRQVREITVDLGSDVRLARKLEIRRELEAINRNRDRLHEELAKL

CC(=O)NC[C@@H]1CN(c2ccc(N3CCOCC3)c(F)c2)C(=O)O1
inactive: Potency [1] | activity, negative = inhibition ([2]; parasite line A) -12.2% | activity, negative = inhibition ([2]; parasite line B) -9.57% | Potency (3D7) | Potency (AA1029) | Potency (AS120) | Potency (ATS189) | Potency (CP185) | Potency (CP191) | Potency (CP194) | Potency (CP217) | Potency (CP237) | Potency (CP238) | Potency (CP252) | Potency (CP265) | Potency (CP286) | Potency (DFO2036) | Potency (DIV30) | Potency (Dd2) | Potency (N140) | Potency (P94_40)

C=CC1CN2CCC1CC2[C@@H](O)c1ccnc2ccc(OC)cc12 (stereo partly specified)
active: Potency ([2]; parasite line A) 50.1 nM | Potency ([2]; parasite line B) 56.2 nM | Potency (3D7) 79.4 nM | Potency (AA1029) 282 nM | Potency (AS120) 398 nM | Potency (ATS189) 316 nM | Potency (CP185) 501 nM | Potency (CP191) 224 nM | Potency (CP194) 536 nM | Potency (CP217) 501 nM | Potency (CP237) 891 nM | Potency (CP238) 891 nM | Potency (CP252) 355 nM | Potency (CP265) 355 nM | Potency (CP286) 282 nM | Potency (DFO2036) 708 nM | Potency (DIV30) 338 nM | Potency (Dd2) 282 nM | Potency (N140) 316 nM | Potency (P94_40) 251 nM
inactive: Potency [1]

CC(O)C1CCC2C3CCC4CC(O)CCC4(C)C3CCC12C (stereo unspecified)
inactive: Potency [1] | activity, negative = inhibition ([2]; parasite line A) 11.7% | activity, negative = inhibition ([2]; parasite line B) 5.42% | Potency (3D7) | Potency (AA1029) | Potency (AS120) | Potency (ATS189) | Potency (CP185) | Potency (CP191) | Potency (CP194) | Potency (CP217) | Potency (CP237) | Potency (CP238) | Potency (CP252) | Potency (CP265) | Potency (CP286) | Potency (DFO2036) | Potency (DIV30) | Potency (Dd2) | Potency (N140) | Potency (P94_40)

CC1(C)OC[C@@H]2O[C@@]3(C(=O)O)OC(C)(C)O[C@@H]3[C@@H]2O1
inactive: Potency [1] | activity, negative = inhibition ([2]; parasite line A) 1.64% | activity, negative = inhibition ([2]; parasite line B) 11.5% | Potency (3D7) | Potency (AA1029) | Potency (AS120) | Potency (ATS189) | Potency (CP185) | Potency (CP191) | Potency (CP194) | Potency (CP217) | Potency (CP237) | Potency (CP238) | Potency (CP252) | Potency (CP265) | Potency (CP286) | Potency (DFO2036) | Potency (DIV30) | Potency (Dd2) | Potency (N140) | Potency (P94_40)

CCCCCCCCCCCCCCCC(=O)OCC(COP(=O)(O)OCC[N+](C)(C)C)OC(=O)CCCCCCCCCCCCCCC (stereo unspecified)
inactive: Potency [1] | activity, negative = inhibition ([2]; parasite line A) -4.13% | activity, negative = inhibition ([2]; parasite line B) 3.84% | Potency (3D7) | Potency (AA1029) | Potency (AS120) | Potency (ATS189) | Potency (CP185) | Potency (CP191) | Potency (CP194) | Potency (CP217) | Potency (CP237) | Potency (CP238) | Potency (CP252) | Potency (CP265) | Potency (CP286) | Potency (DFO2036) | Potency (DIV30) | Potency (Dd2) | Potency (N140) | Potency (P94_40)

CC(c1ncncc1F)[C@](O)(Cn1cncn1)c1ccc(F)cc1F (stereo partly specified)
inactive: Potency [1] | activity, negative = inhibition ([2]; parasite line A) 7.39% | activity, negative = inhibition ([2]; parasite line B) -17.3% | Potency (3D7) | Potency (AA1029) | Potency (AS120) | Potency (ATS189) | Potency (CP185) | Potency (CP191) | Potency (CP194) | Potency (CP217) | Potency (CP237) | Potency (CP238) | Potency (CP252) | Potency (CP265) | Potency (CP286) | Potency (DFO2036) | Potency (DIV30) | Potency (Dd2) | Potency (N140) | Potency (P94_40)
